Measured values published in PubChem BioAssay AID1159580 (chemical genetic matrix, 2015).
Several values for one entry are separate records, joined by “and”; a condition that tells them apart may be missing. Equal entries are not always repeated. About 2,000 (36%) of roughly 5,500 compounds were called active. Roughly 18% stayed inconclusive and do not appear here. Cut-off read from the data, not from the text of the source: active = normalized growth mostly below about 0.91 (no sharp cut-off); inconclusive = no clear call, values can overlap the other calls; inactive = mostly above about 0.92. The list shows a part of the results.

Assay: chemical genetic growth profiling, strain panel (AID 1159580);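 note: tested at 20 µM; growth read once vehicle control cultures reached saturation at 30 °C; 1 = growth at the plate median or of vehicle wells; lower values mean less growth of the strain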
Settings: S. cerevisiae deletion strains, growth OD

Measured: normalized growth

Cn1nnnc1SCC1=C(C(=O)O)N2C(=O)C(NC(=O)C(O)c3ccccc3)C2SC1 (configuration not stated)
inactive: locus YAL013W, strain DEP1, stronger effect = lower value 1.02 | locus YAL021C, strain ccr4, stronger effect = lower value 0.97 | locus YAL026C, strain drs2, stronger effect = lower value 0.972 | locus YAL030W, strain snc1, stronger effect = lower value 0.983 | locus YBL061C, strain skt5, stronger effect = lower value 0.97 | locus YBR009C, strain hhf1, stronger effect = lower value 0.988 | locus YBR021W, strain FUR4, stronger effect = lower value 1.01 | locus YBR023C, strain chs3, stronger effect = lower value 0.964 | locus YBR171W, strain sec66, stronger effect = lower value 0.945 | locus YBR229C, strain ROT2, stronger effect = lower value 1.01 | locus YBR231C, strain swc5, stronger effect = lower value 0.991 | locus YBR279W, strain paf1, stronger effect = lower value 0.977 | locus YCL011C, strain gbp2, stronger effect = lower value 0.971 | locus YCL016C, strain dcc1, stronger effect = lower value 0.967 | locus YCL029C, strain bik1, stronger effect = lower value 0.996 | locus YCL061C, strain MRC1, stronger effect = lower value 0.968 | locus YCL069W, strain vba3, stronger effect = lower value 0.973 | locus YCR088W, strain abp1, stronger effect = lower value 0.975 | locus YDL005C, strain med2, stronger effect = lower value 0.972 | locus YDL035C, strain GPR1, stronger effect = lower value 1.03 | locus YDL040C, strain nat1, stronger effect = lower value 0.984 | locus YDL074C, strain BRE1, stronger effect = lower value 1.05 | locus YDL101C, strain DUN1, stronger effect = lower value 1.02 | locus YDL134C, strain PPH21, stronger effect = lower value 1.02 | locus YDL185W, strain tfp1, stronger effect = lower value 1 | locus YDL192W, strain arf1, stronger effect = lower value 1 | locus YDR001C, strain nth1, stronger effect = lower value 0.979 | locus YDR069C, strain doa4, stronger effect = lower value 0.978 | locus YDR101C, strain arx1, stronger effect = lower value 0.99 | locus YDR137W, strain rgp1, stronger effect = lower value 0.943 | locus YDR150W, strain NUM1, stronger effect = lower value 1.03 | locus YDR159W, strain sac3, stronger effect = lower value 0.985 | locus YDR162C, strain NBP2, stronger effect = lower value 1.06 | locus YDR195W, strain ref2 0.969 | locus YDR297W, strain sur2, stronger effect = lower value 0.983 | locus YDR318W, strain mcm21, stronger effect = lower value 0.996 | locus YDR334W, strain swr1, stronger effect = lower value 0.964 | locus YDR335W, strain msn5, stronger effect = lower value 0.978 | locus YDR388W, stronger effect = lower value 0.991 | locus YDR392W, strain spt3, stronger effect = lower value 0.873 | locus YDR502C, strain sam2, stronger effect = lower value 1.01 | locus YEL003W, strain gim4, stronger effect = lower value 0.995 | locus YEL037C, strain rad23, stronger effect = lower value 0.972 | locus YEL061C, strain CIN8 (second series), stronger effect = lower value 0.978 | locus YEL061C, strain CIN8, stronger effect = lower value 1.01 | locus YER015W, strain faa2, stronger effect = lower value 0.99 | locus YER016W, strain bim1, stronger effect = lower value 0.995 | locus YER110C, stronger effect = lower value 0.997 | locus YER111C, strain swi4, stronger effect = lower value 0.96 | locus YER155C, strain BEM2 (second series), stronger effect = lower value 0.973 | locus YER155C, strain BEM2, stronger effect = lower value 1.02 | locus YER167W, strain BCK2, stronger effect = lower value 1.02 | locus YFR010W, strain ubp6, stronger effect = lower value 0.974 | locus YGL078C, strain dbp3, stronger effect = lower value 1 | locus YGL086W, strain mad1, stronger effect = lower value 1 | locus YGL167C, strain pmr1, stronger effect = lower value 0.967 | locus YGL173C, strain kem1, stronger effect = lower value 0.97 | locus YGL227W, strain vid30, stronger effect = lower value 0.984 | locus YGL240W, strain doc1, stronger effect = lower value 0.992 | locus YGL248W, strain PDE1, stronger effect = lower value 1.02 | locus YGL253W, strain hxk2, stronger effect = lower value 0.98 | locus YGR078C, strain PAC10, stronger effect = lower value 1.05 | locus YGR135W, strain pre9, stronger effect = lower value 1.01 | locus YGR229C, strain SMI1, stronger effect = lower value 1.03 | locus YGR252W, strain gcn5, stronger effect = lower value 0.972 | locus YHR013C, strain ard1, stronger effect = lower value 0.952 | locus YHR027C, strain rpn1, stronger effect = lower value 0.968 | locus YHR030C, strain SLT2, stronger effect = lower value 1.01 and 0.991 | locus YHR079C, strain IRE1 (second series), stronger effect = lower value 1 | locus YHR079C, strain IRE1, stronger effect = lower value 0.984 | locus YHR094C, strain hxt1, stronger effect = lower value 1 | locus YHR129C, strain ARP1, stronger effect = lower value 1.01 | locus YHR142W, strain chs7, stronger effect = lower value 0.951 | locus YHR200W, strain rpn10, stronger effect = lower value 1.01 | locus YIL066C, strain RNR3, stronger effect = lower value 1.02 | locus YIL073C, strain SPO22, stronger effect = lower value 1.03 | locus YIL125W, strain kgd1, stronger effect = lower value 1.01 | locus YIR030C, strain dcg1, stronger effect = lower value 1 | locus YJL092W, strain hpr5, stronger effect = lower value 0.976 | locus YJL095W, strain BCK1 (second series), stronger effect = lower value 0.987 | locus YJL095W, strain BCK1, stronger effect = lower value 1.02 and 0.987 | locus YJL115W, strain asf1, stronger effect = lower value 0.958 | locus YJL129C, strain trk1, stronger effect = lower value 0.973 | locus YJL134W, strain LCB3, stronger effect = lower value 1.01 | locus YJL154C, strain vps35, stronger effect = lower value 0.982 | locus YJL164C, strain tpk1, stronger effect = lower value 0.954 | locus YJL166W, strain qcr8, stronger effect = lower value 0.968 | locus YJL168C, strain set2, stronger effect = lower value 0.995 | locus YJL187C, strain SWE1 (second series), stronger effect = lower value 1.02 | locus YJL187C, strain SWE1, stronger effect = lower value 0.974 | locus YJR043C, strain POL32, stronger effect = lower value 1.02 | locus YJR066W, strain TOR1, stronger effect = lower value 0.938
